Records with an inconclusive call do not appear. The source made the active and inactive calls. Calls come from the whole dose curve; as a rule, active = well fitted curve in the direction sought with a large enough effect; inconclusive = small, poorly fitted or top-dose-only effect, or another doubt; inactive = no such curve, though single readings can be large; an effect the other way counts as inactive or inconclusive.
Legend:
[1] = MultiTox-Fluor Cytotoxicity Assay - LYMP1-001 - Dead Cells (AID 946); conditions: LYMP1-001 lymphoblastoid cells, dead-cell protease fluorescence; series mostly up to 92.2 µM;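 note: cells exposed to compound for 16 h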
Method in brief: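 Seed 2500 LYMP1-001 cells/well, incubate 5 hr at 37 C; add compound, 16 hr at 37 C; add MultiTox-Fluor reagent, 60 min RT; read dead-cell fluorescence Ex/Em=485/520. Normalize to DMSO and 15 uM tetraoctylammonium bromide.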

[2] = MultiTox-Fluor Cytotoxicity Assay - LYMP1-001 - Live Cells (AID 947); conditions: LYMP1-001 lymphoblastoid cells, live-cell protease fluorescence viability; series mostly up to 92.2 µM
[3] = Cell Viability - LYMP1-002 - Assay at 16 hr (AID 948); conditions: LYMP1-002 lymphoblastoid cell viability; series mostly up to 92.2 µM
Method in brief: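 LYMP1-002 human lymphoblastoid cells, 2500/well; 5 hr 37 C; cpd 16 hr 37 C; CellTiter-Glo 30 min RT; luminescence (ATP). Concentration-response, Hill-fit AC50. Pos ctrl tetraoctylammonium bromide.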

[4] = MultiTox-Fluor Cytotoxicity Assay - LYMP1-002 - Live Cells (AID 955); conditions: LYMP1-002 lymphoblastoid live-cell protease fluorescence viability; series mostly up to 46.1 µM;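 note: cells exposed to compound for 16 hours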
Method in brief: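 Human lymphoblastoid LYMP1-002 cells, 2500/well, treated 16 h at 37 C in complete medium. Live-cell protease activity via GF-AFC fluorescence (Ex/Em 405/510) after 60 min reagent incubation; AC50 from Hill fits.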

[5] = MultiTox-Fluor Cytotoxicity Assay - LYMP1-002 - Dead Cells (AID 960); conditions: LYMP1-002 lymphoblastoid cells, dead-cell protease fluorescence; series mostly up to 46.1 µM;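 note: cells exposed to compound for 16 h at 37 °C; nearly all actives have a fitted effect of over 60% in size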
Method in brief: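 Human lymphoblastoid LYMP1-002 cells, 2500/well, treated 16 h at 37 C; dead-cell protease cleavage of bis-AAF-R110 read by fluorescence (485/520); normalized to DMSO and 15 uM tetraoctylammonium bromide; AC50 from Hill fit.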

[6] = MultiTox-Fluor Cytotoxicity Assay - LYMP1-003 - Dead Cells (AID 961); conditions: LYMP1-003 lymphoblastoid cells, dead-cell protease fluorescence; series mostly up to 92.2 µM;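 note: cells exposed to compound for 16 h at 37 °C; nearly all actives have a fitted effect of over 70% in size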
Method in brief: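 LYMP1-003 lymphoblastoid, 2500 cells/well, 5 hr settle then 16 hr cpd at 37 C; MultiTox-Fluor reagent 60 min RT; Ex/Em 485/520 dead-cell signal; norm. DMSO = 0%, 15 uM tetraoctylammonium bromide = 100%; Hill AC50.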

[7] = MultiTox-Fluor Cytotoxicity Assay - LYMP1-003 - Live Cells (AID 962); conditions: LYMP1-003 lymphoblastoid cells, MultiTox-Fluor live-cell protease fluorescence; series mostly up to 92.2 µM;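 note: cells exposed to compound for 16 hours at 37 °C; cytotoxic hits lower the live-cell protease signal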
Method in brief: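 LYMP1-003 lymphoblastoid cells, 2500/well in complete medium, treated 16 h at 37 C; live-cell protease cleavage of GF-AFC read by fluorescence (Ex/Em 405/510) after 60 min reagent; AC50 from Hill fits of concentration-response.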

[8] = Cell Viability - LYMP1-003 - Assay at 24 hr (AID 963); conditions: LYMP1-003 lymphoblastoid cell viability; series mostly up to 92.2 µM
Method in brief: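 Human lymphoblastoid LYMP1-003 cells, 2500/well, treated 24 h at 37 C in complete medium. Viability read as intracellular ATP by CellTiter-Glo luminescence after 30 min at room temperature; AC50 from Hill-equation fits of qHTS concentration-response.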

[9] = Cell Viability - LYMP1-003 - Assay at 40 hr (AID 964); conditions: LYMP1-003 lymphoblastoid viability; series mostly up to 92.2 µM; note: nearly all actives have a fitted effect of over 60% in size
Method in brief: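 LYMP1-003 human lymphoblastoid cells, 2500/well, preincubated 5 h at 37 C, then treated with compound for 40 h at 37 C. Intracellular ATP read by CellTiter-Glo luminescence after 30 min at room temperature; AC50 from Hill-equation fits.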

[10] = Cell Viability - LYMP2-003 (AID 965); conditions: LYMP2-003 lymphoblastoid cell viability; series mostly up to 92.2 µM;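 note: cells exposed to compounds for 24 h before reading; nearly all actives have a fitted effect of over 50% in size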
Method in brief: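 CellTiter-Glo luminescence (cellular ATP) after 24 h compound exposure at 37 C in complete medium; 2500 cells/well, 5 h settling beforehand. Concentration-response fitted to standard Hill equation for AC50. Tetraoctylammonium bromide served as positive control.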

[11] = Cell Viability - LYMP2-004 (AID 966); conditions: LYMP2-004 lymphoblastoid cell viability, qHTS; series mostly up to 92.2 µM; note: nearly all actives have a fitted effect of over 65% in size
Method in brief: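 Lymphoblastoid LYMP2-004 cells, 2500 per well, were preincubated for 5 hr and then treated with compound for 24 h at 37 C in complete medium. Viability was read as cellular ATP by CellTiter-Glo luminescence, and AC50 values were taken from Hill fits to concentration-response data.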

[12] = Cell Viability - LYMP2-005 (AID 967); conditions: LYMP2-005 lymphoblastoid cell viability; series mostly up to 92.2 µM
Method in brief: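 Steps: seed 2500 LYMP2-005 cells/well, incubate 5 h at 37 C, add compound, incubate 24 h at 37 C, add CellTiter-Glo, wait 30 min at RT, read luminescence. Concentration-response data fitted to Hill equation for AC50.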

[13] = Cell Viability - LYMP2-009 (AID 968); conditions: LYMP2-009 lymphoblastoid cell viability; series mostly up to 92.2 µM; note: nearly all actives have a fitted effect of over 55% in size
[14] = Cell Viability - LYMP2-011 (AID 969); conditions: LYMP2-011 lymphoblastoid cells viability; series mostly up to 92.2 µM; note: nearly all actives have a fitted effect of over 60% in size
Method in brief: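 2500 cells/well in complete medium, compound-treated 24 h at 37 C. Viability read as intracellular ATP by CellTiter-Glo luminescence after 30 min at room temperature. AC50 from Hill fits of qHTS concentration-response data.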

[15] = Cell Viability - LYMP2-013 (AID 970); conditions: LYMP2-013 lymphoblastoid cells viability; series mostly up to 92.2 µM; note: nearly all actives have a fitted effect of over 55% in size
Method in brief: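 Human lymphoblastoid LYMP2-013 cells, 2500/well, treated 24 h at 37 C in complete medium; viability as intracellular ATP by CellTiter-Glo luminescence after 30 min. AC50 from Hill fits of qHTS concentration-response.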

[16] = Cell Viability - LYMP2-015 (AID 971); conditions: LYMP2-015 lymphoblastoid cell viability; series mostly up to 92.2 µM; note: nearly all actives have a fitted effect of over 55% in size
Method in brief: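 LYMP2-015 human lymphoblastoid cells (2500/well) in complete medium, compound-treated 24 h at 37 C; viability read as cellular ATP by CellTiter-Glo luminescence after 30 min at room temperature. AC50 from Hill-equation fits of qHTS concentration-response data.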

[17] = Cell Viability - LYMP2-017 (AID 972); conditions: LYMP2-017 lymphoblastoid cell viability; series mostly up to 92.2 µM; note: nearly all actives have a fitted effect of over 55% in size
Method in brief: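 LYMP2-017 human lymphoblastoid cells (2500/well) settled 5 hr at 37 C, then exposed to compound 24 hr at 37 C in complete medium. Viability taken as intracellular ATP by CellTiter-Glo luminescence after 30 min at RT; AC50 from Hill fits.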

[18] = Cell Viability - LYMP2-019 (AID 973); conditions: LYMP2-019 lymphoblastoid cell line viability; series mostly up to 92.2 µM; note: nearly all actives have a fitted effect of over 55% in size
Method in brief: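 Human lymphoblastoid LYMP2-019 cells (2500/well) preincubated 5 h at 37 C, then treated 24 h at 37 C in complete medium. Viability by CellTiter-Glo ATP luminescence after 30 min at room temperature; AC50 from Hill fits.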

[19] = Cell Viability - LYMP2-021 (AID 974); conditions: LYMP2-021 lymphoblastoid cells viability; series mostly up to 92.2 µM
Method in brief: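 Human lymphoblastoid LYMP2-021 cells, 2500/well in complete medium, treated 24 hours at 37 C. Intracellular ATP by CellTiter-Glo luminescence (30 min, RT); AC50 from Hill fits of concentration-response.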

[20] = Cell Viability - LYMP2-023 (AID 975); conditions: LYMP2-023 lymphoblastoid cell viability; series mostly up to 92.2 µM
Method in brief: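 LYMP2-023 human lymphoblastoid cells, 2500/well, preincubated 5 hr at 37 C, then compound-treated 24 hr at 37 C in complete medium. CellTiter-Glo luminescence (ATP) after 30 min at room temperature; AC50 from Hill-equation fits; tetraoctylammonium bromide positive control.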

Measured: Potency

CC(C)(C)c1ccc(OCC2CO2)cc1 (stereo unspecified)
inactive: all assays above

CCCCOCCOCCSC#N
not listed: [20]
inactive: all other assays above

FC(F)(F)c1cccc(Cl)c1
inactive: all assays above

Cc1cccc2cccnc12
inactive: all assays above

O=C(O)c1ccc(Cl)cc1Cl
inactive: all assays above

O=C(O)c1ccc(C(=O)O)cc1
not listed: [19]
inactive: all other assays above

Nc1cc(Cl)c([N+](=O)[O-])cc1O
inactive: all assays above

CNc1ccccc1
not listed: [19] | [20]
inactive: all other assays above

CC(C)=CCC/C(C)=C/C=O
inactive: all assays above

CCNc1ccccc1
inactive: all assays above

c1ccc2[nH]cnc2c1
not listed: [20]
inactive: all other assays above

Cc1ccccc1C#N
not listed: [12] | [19]
inactive: all other assays above

O=Cc1ccccc1Cl
not listed: [13] | [14]
inactive: all other assays above

C[C@@H]1CC2(OC[C@]3(C)O[C@H]23)O[C@H]2C[C@@]3(C)[C@@H]4CC[C@H]5C(C)(C)C(O[C@@H]6OC[C@@H](O)[C@H](O)[C@H]6O)CC[C@@]56C[C@@]46CC[C@]3(C)[C@@H]12 (stereo partly specified)
not listed: [12]
inactive: all other assays above

O=[N+]([O-])c1ccc2nc[nH]c2c1
not listed: [12] | [19]
inactive: all other assays above

CC(C)Nc1ccccc1
not listed: [11] | [20]
inactive: all other assays above

O=[N+]([O-])c1ccccc1CCO
not listed: [13]
inactive: all other assays above

O=C(O)CNC(=O)c1ccc([N+](=O)[O-])cc1
not listed: [12]
inactive: all other assays above

[O-]/[N+](=N\O)c1ccccc1
not listed: [12]
inactive: all other assays above

O=[N+]([O-])c1ccc(NCCO)c(OCCO)c1
not listed: [12]
inactive: all other assays above

Cc1c(N)cccc1[N+](=O)[O-]
not listed: [15]
inactive: all other assays above

Cc1ccc(C#N)cc1
not listed: [14]
inactive: all other assays above

O=[N+]([O-])c1cccc(C(F)(F)F)c1
not listed: [13] | [15]
inactive: all other assays above

O=Cc1c(Cl)cccc1Cl
not listed: [12] | [14] | [16]
inactive: all other assays above

CC(C=O)Cc1ccc(C(C)(C)C)cc1 (stereo unspecified)
not listed: [13] | [20]
inactive: all other assays above

O=C1C=CCCC1
not listed: [13] | [14] | [19]
inactive: all other assays above

N#Cc1ccccc1
not listed: [12] | [19]
inactive: all other assays above

CCCCCCCN
not listed: [14]
inactive: all other assays above

CC#N
not listed: [14]
inactive: all other assays above

— PubChem BioAssay (NCATS)
